Assay outcomes deposited in PubChem BioAssay by several laboratories.
SUMO HTRF inh: SUMOylation inhibition; P63279; hit rate 0.36% among 290,000; HTRF SUMOylation assay, SAE1/SAE2 + UBC9, in vitro; AID 2006; inhibition, % at 35 µM; in the data active means inhibition above about 50%, passing the limit was not always enough
GRIN3A LBD mod: NR3A (human) ligand-binding domain modulation | NR3A LBD differential scanning fluorimetry, Tm shift; 0% = protein alone, 100% = glycine-bound protein | Tm shift relative to glycine control, % at 25 µM | hit rate 2.5% among 340,000 | AID 1259313;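 active means melting temperature shift of at least 10% of the positive control shift, at one fixed dose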
HGIII-sPLA2 inh: Inhibits HGIII-sPLA2 liposome hydrolysis, primary screen; inhibition, % at 12.2 µM; Q9NZ20; hit rate 0.56% among 370,000; QFRET BODIPY PC-A2 liposome hydrolysis, fluorescence;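 active means inhibition above mean plus 3 SD of compounds lying within the high and low control bounds, cut at about 19% in these data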;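 further: 0% = median of test compound wells and 100% = no enzyme DMSO wells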
Target sequence (Q9NZ20 whole entry, looked up): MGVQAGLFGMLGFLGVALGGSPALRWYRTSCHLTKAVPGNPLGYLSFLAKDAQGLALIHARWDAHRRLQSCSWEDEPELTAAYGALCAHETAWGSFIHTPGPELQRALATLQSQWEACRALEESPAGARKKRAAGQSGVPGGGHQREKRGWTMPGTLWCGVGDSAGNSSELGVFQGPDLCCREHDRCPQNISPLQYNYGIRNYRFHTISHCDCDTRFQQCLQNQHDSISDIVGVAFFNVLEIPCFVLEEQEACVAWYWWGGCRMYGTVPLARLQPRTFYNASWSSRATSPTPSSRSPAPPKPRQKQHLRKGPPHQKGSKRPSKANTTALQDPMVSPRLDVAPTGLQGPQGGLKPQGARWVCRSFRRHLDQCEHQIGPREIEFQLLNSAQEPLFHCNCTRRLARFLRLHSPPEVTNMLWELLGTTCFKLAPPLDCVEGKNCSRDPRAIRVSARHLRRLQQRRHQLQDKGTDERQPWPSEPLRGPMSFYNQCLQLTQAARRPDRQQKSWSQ
UBC13 polyUb: blocks human UBC13 polyubiquitin chain formation; TR-FRET; inhibition, % at 20 µM; hit rate 0.47% among 330,000; in the data active means inhibition above about 45%, passing the limit was not always enough
Numbers without * were called inactive; i = inactive; . = no result shown. Rows were chosen to be rich in hits. Some 3.3% of all compounds tested hit in one or more screens of this group.

SMILES	SUMO HTRF inh	GRIN3A LBD mod	HGIII-sPLA2 inh	UBC13 polyUb
O=C(O)c1ccc(C#Cc2cccc(F)c2)cn1	.	.	10	.
O=C(N/N=C/c1ccncc1)c1cccs1	4	-1	.	-1
N#Cc1cc(-c2ccc(Cl)cc2)cnc1Sc1ccc(F)cc1	19	13*	4	31
CC(Oc1ccc(Br)cc1)c1nc2c3ccccc3nc(=S)n2[nH]1 (configuration not stated)	-3	-3	1	32
COC(=O)C12C=C3CC(c4ccc(OC)cc4)=C3C(=O)N1Cc1[nH]c3ccccc3c1C2 (configuration not stated)	.	.	-5	.
CCOc1ccccc1OCc1nn2c(COc3ccccc3)nnc2s1	6	14*	-7	2
Cn1ncc(N=Cc2ccc([N+](=O)[O-])cc2)c1C(=O)Nc1ccccc1	18	14*	7	2
NS(=O)(=O)c1ccc(NC(=O)COC(=O)c2ccc(S(=O)(=O)N3CCOCC3)cc2)cc1	.	14*	4	10
c1ccc(-c2cc3ccccc3[nH]2)cc1	0	1	-35	-2
CCOc1cc(/C=C2\C(=O)N(c3nc(-c4ccc(Br)cc4)cs3)N=C2c2ccccc2)ccc1O	45	16*	.	-14
O=C(O)c1ccc(Cl)cc1Nc1nc2cc(Cl)ccc2o1	30	14*	-18	.
O=C(CN1C(=O)/C(=C/c2ccco2)SC1=S)Nc1ccc(O)c(C(=O)O)c1	51*	4	-17	-20
C#CCOCCOCCOCCNc1nc(N2CCN(C(=O)[C@H](CCCCN)n3cc(C(N)CO)nn3)CC2)nc(N2CCN(C(=O)[C@H](CCC(=O)O)n3cc(C(N)CC(C)C)nn3)CC2)n1 (some centres not stated)	22	.	.	-6
O=C(NNC(=O)c1sc2ccccc2c1Cl)Nc1ccc(Cl)cc1	52*	6	-11	-14
COc1ccc(C2CCC3(CCC(=O)N3CCOC(=O)NCc3ccc(Cl)cc3)CC2)cc1 (configuration not stated)	.	.	-15	.
Cc1cc(Br)ccc1OCCCN1CCC(C(O)(c2ccccc2)c2ccccc2)CC1	.	.	-13	.
COc1ccc(C=NNC(=O)c2ccncc2)cc1	.	.	14	.
COc1ccc(-n2c(SCC(=O)Nc3ccc(Oc4ccccc4)cc3)nnc2-c2ccccc2)cc1	.	.	-2	.
O=C(COc1ccccc1)Nc1cccc(-c2nc3ccccc3[nH]2)c1	-4	7	-18	-1
O=C(Nc1ccc2ccccc2c1)c1ccccc1O	1	20*	-33	0
COc1ccc(Nc2nc(C)c3ccccc3n2)cc1	6	38*	-6	10
Cc1cccc(C(=O)O/N=C(\N)c2ccc(Cl)cc2)c1	-16	11*	0	5
Cc1ccc(NC(=O)N/C=C/c2ccccc2)cc1	27	1	-20	2
NC(=S)N=Nc1c(O)n(Cc2ccccc2)c2ccccc12	-19	-16	15	42
CCOC(=O)N1CCN(C(=O)CSc2nnc(-c3cc(OC)cc(OC)c3)o2)CC1	1	11*	-2	-4
SMILES	SUMO HTRF inh	GRIN3A LBD mod	HGIII-sPLA2 inh	UBC13 polyUb
COc1cc(CC(=O)OCC(=O)Nc2ccc(Cl)c(S(=O)(=O)N(C)C)c2)cc(OC)c1OC	6	0	-17	10
COC(=O)[C@]1(CNS(=O)(=O)c2ccc(F)cc2)CC(=O)N(C)[C@@H]1c1ccccc1	.	.	0	.
COc1ccc(S[C@]2(C(=O)N3CCCC3)CC(=O)N(C(=O)C3CC3)[C@@H]2c2ccc(OC)cc2)cc1	.	.	6	.
O=C(OC12CCCN(C1)/C(=C/c1cccnc1)C2)c1ccccc1 (configuration not stated)	.	.	-1	.
CCCCCCNC(=O)N[C@H](C(=O)NCCC[C@H]1CN2C(=NC[C@H]2C)N1CCC(c1ccccc1)c1ccccc1)C(C)O (some centres not stated)	-30	.	.	49*
COC/C=C/C1=CC2=CC(=O)C(C)(OC(=O)c3cnc4ccccc4n3)C(=O)C2=CN1c1ccccc1 (configuration not stated)	26	-4	-9	-31
N#C/C(=C\c1ccc(-c2ccccc2)cc1)c1nc(-c2ccco2)cs1	5	28*	16	-5
O=C(COC(=O)CNC(=O)C1CCCCC1)Nc1ccc(F)c([N+](=O)[O-])c1	.	-1	-3	14
O=[N+]([O-])c1c(NCCCO)cc(SCc2ccco2)c2nonc12	90*	-5	7	-26
CCN(CC)C1=CC2=CC(=C(C#N)C#N)CCC2CC1 (configuration not stated)	12	-3	-393	i
Cc1ccccc1Nc1cccc2nonc12	92*	-1	-5	-19
O=C(NCCc1c[nH]c2ccccc12)Nc1ccccc1	-5	16*	-49	-5
Nc1[nH]c(C(=O)c2ccccc2)c(-c2ccc(Cl)cc2Cl)c1C(=O)c1cccs1	.	.	5	.
O=C(CCc1ccccc1)Nc1cc(NC(=O)CCc2ccccc2)cc(C(=O)O)c1	-1	17*	-10	-2
